Source: PubChem BioAssay (NCATS)
“And” between values parts separate entries of the source, which are not always exact repeats. Equal entries are not always repeated. Inconclusive results are not listed. The source made the active and inactive calls. Unless noted, calls follow the shape of the dose curve; as a rule, active = well fitted curve in the direction sought with a large enough effect; inconclusive = small, poorly fitted or top-dose-only effect, or another doubt; inactive = no such curve, though single readings can be large; an effect the other way counts as inactive or inconclusive.

Key:
[1] = Stat Signaling Pathway (AID 446; active = well fitted curve in either direction with a large enough effect, not every such curve was filed as active;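 also: ME-180 cervical cancer cells given 40 pM IL-6 alongside compound; SIE-controlled beta-lactamase reporter measured as 460/530 nm FRET emission ratio; % is scaled to controls: 0 for no effect and ±100 for the full control effect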)
Procedure, shortened: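 Compound effects on IL-6-induced STAT reporter activity were measured in ME-180 cells. After overnight culture, cells were co-treated with 40 pM IL-6 for 5 hrs before beta-lactamase substrate loading at room temperature.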

[2] = biological target: Mitogen-activated protein kinase 10 (Mus musculus) (UniProt Q61831); test: JNK3 AlphaScreen Assay (AID 530; active = well fitted curve in either direction with a large enough effect, not every such curve was filed as active;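 also: kinase came from lysate of stimulated human HepG2 cells; signal reports phosphorylation of biotinylated GST-cJun 1-79 at Ser73 with 10 µM ATP; % is scaled to controls: 0 for no effect and ±100 for the full control effect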)
Procedure, shortened: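 Biotinylated GST-cJun(1-79) served as substrate for JNK3 in HepG2 lysates stimulated with IL-1beta and TNF-alpha. ATP was 10 uM final, pH 7.6. Ser73 phosphorylation was quantified by AlphaScreen (680 nm excitation).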

[3] = Cell Viability - N2a (AID 540);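 also: plate controls were DMSO alone for no effect and tamoxifen control for full effect; nearly all actives have a fitted effect of over 45% in size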
Procedure, shortened: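 In this qHTS cytotoxicity screen, ATP-dependent luciferase luminescence reports viable N2a cells after a 40 hr compound exposure in complete culture medium. Potencies are AC50 values from standard Hill equation fits.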

[4] = Cell Viability - NIH 3T3 (AID 541); conditions: NIH 3T3 cell viability, qHTS; activity change, negative = cytotoxicity: at 92.2 µM (top of the series); also: nearly all actives have a fitted effect of over 25% in size; also: potency is read from the fitted curve at half-maximal effect;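 as to activity change, negative = cytotoxicity: plate controls were DMSO alone for no effect and tamoxifen positive control for full effect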
Procedure, shortened: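 In this cytotoxicity screen, acute toxicity is scored as an ATP drop measured by CellTiter-Glo in NIH 3T3 fibroblasts following a 40 hr, 37 °C incubation with compound.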

[5] = Cell Viability - HUV-EC-C (AID 542); also: nearly all actives have a fitted effect of over 35% in size; also: potency is read from the fitted curve at half-maximal effect; as to activity change, negative = cytotoxicity: % is scaled to controls: 0 for no effect and ±100 for the full control effect
Procedure, shortened: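 Concentration-dependent ATP loss in HUV-EC-C cells is the measure. Exposure lasts 40 hr at 37 °C; luminescence follows CellTiter-Glo addition, and Hill fits give AC50.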

[6] = Cell Viability - SH-SY5Y (AID 544); also: nearly all actives have a fitted effect of over 55% in size; also: potency is read from the fitted curve at half-maximal effect
Procedure, shortened: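 Quantitative HTS in SH-SY5Y neuroblastoma cells, 40 hr treatment at 37 °C, ATP content by luciferase luminescence; AC50 from Hill fits.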

[7] = Cell Viability - Renal Proximal Tubule (AID 545); conditions: renal proximal tubule cells viability, primary cells of rat origin; activity change, negative = cytotoxicity: at 91.7 µM (top of the series); also: nearly all actives have a fitted effect of over 40% in size; also: potency is read from the fitted curve at half-maximal effect;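 as to activity change, negative = cytotoxicity: 0% = DMSO only and -100% = 100 µM tamoxifen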
Procedure, shortened: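 Rat renal proximal tubule primary cells, 1000/well, exposed to compounds for 40 hr at 37 °C in complete medium; cellular ATP read by CellTiter-Glo luminescence. AC50 from concentration-response fitted with standard Hill equation.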

[8] = Cell Viability - Mesenchymal (AID 546); conditions: mesenchymal cells viability, qHTS; activity change, negative = cytotoxicity: at 91.7 µM (top of the series);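 also: cells exposed to compound for 40 hours before reading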; also: potency is read from the fitted curve at half-maximal effect;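 as to activity change, negative = cytotoxicity: 0% = DMSO only and -100% = 100 µM tamoxifen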
Procedure, shortened: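 In this qHTS cytotoxicity format, glomerulus-derived human mesenchymal kidney cells received compound for 40 hr, then luciferase-based ATP quantitation. Concentration-response data were fitted with the Hill equation.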

[9] = biological target: 3',5'-cyclic-AMP phosphodiesterase 4B (Homo sapiens) (UniProt Q07343); test: qHTS Assay for Inhibitors of PDE-IV (AID 607; active = well fitted activation curve with a large enough effect in the main read-out, with a control signal flat, not every such curve was filed as active; also: potency is read from the fitted curve at half-maximal effect)
Procedure, shortened: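 ACTOne HEK293 cells carry a modified cAMP-gated CNG channel and express endogenous PDE4; plated 1000 cells/well, compounds up to 22.9 uM final. Membrane-potential dye fluorescence (ex 535/em 590) was read; parental cells received 10 uM forskolin + 100 uM RO 20-1724.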

[10] = Cellular Toxicity (caspase-3) HepG2 (AID 654);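 also: cells exposed to compound for 16 hours before reading; 0% = DMSO alone and 100% = caspase signal from 100 µM tamoxifen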
Procedure, shortened: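 Concentration-response AC50 values reflect caspase-3/7 induction in HepG2 cells after 16 hours of compound exposure, quantified by luminescence from liberated aminoluciferin and referenced to 100 uM tamoxifen as full stimulation.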

[11] = Cellular Toxicity (caspase-3) Jurkat (AID 655);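 also: cells exposed to compound for 16 h at 37 °C before reading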; also: potency is read from the fitted curve at half-maximal effect
Procedure, shortened: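 Jurkat cells (5000/well) in complete medium exposed 16 h at 37 C; caspase-3/7 activity read by Caspase-Glo luminescence after 20 min at room temperature. Normalized to DMSO and 100 uM tamoxifen; AC50 from Hill fits.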

[12] = Cellular Toxicity (caspase-3) HUV-EC-C (AID 656);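 also: 0% = DMSO basal and 100% = 100 µM tamoxifen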
Procedure, shortened: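 HUV-EC-C cells (1000/well) in complete medium, compound-treated 16 h at 37 °C; caspase-3/7 activity read by Caspase-Glo 3/7 luminescence. Normalized to DMSO (basal) and 100 uM tamoxifen (100%); AC50 from Hill-equation concentration-response fits.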

[13] = Cellular Toxicity (caspase-3) SHSY5Y (AID 657)
Procedure, shortened: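 SH-SY5Y human neuroblastoma cells, 1500/well, exposed to compound for 16 hours at 37 °C in complete medium. Caspase-3/7 activity read by Caspase-Glo luminescence after 1 hr at room temperature, normalized to DMSO and 10 uM staurosporine; AC50 from Hill fit.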

[14] = Cellular Toxicity (caspase-3) BJ (AID 658);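 also: 0% = DMSO basal and 100% = 10 µM staurosporine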
Procedure, shortened: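 Plated BJ cells (1000/well) rested 5 hr, received compound for 16 hr at 37 °C, then Caspase-Glo 3/7 reagent for 1 hr at room temperature before luminescence reading.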

[15] = Cellular Toxicity (caspase-3) MRC-5 (AID 659); conditions: Potency: caspase-3 activation; also: potency is read from the fitted curve at half-maximal effect;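 as to caspase-3 activation: 0% = DMSO basal and 100% = 10 µM staurosporine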
Procedure, shortened: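 Apoptosis readout in MRC-5 cells: luciferase light generated after caspase 3/7 cleaves a peptide-aminoluciferin substrate, measured post 16 hr compound incubation at 37 °C.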

[16] = Cellular Toxicity (caspase-3) Mesangial (AID 660);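 also: cells exposed to compound for 16 h before the caspase read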
Procedure, shortened: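 AC50 values come from Hill-equation fits of caspase 3/7 activation, measured as Caspase-Glo luminescence in human glomerular mesangial cells exposed to compound for 16 h at 37 °C; 100% set by 100 uM tamoxifen.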

[17] = Cellular Toxicity (caspase-3) SK-N-SH (AID 661); conditions: SK-N-SH caspase-3 activation, qHTS; caspase-3 activation: at 91.7 µM (top of the series), DMSO as zero, staurosporine as full; also: potency is read from the fitted curve at half-maximal effect;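 as to caspase-3 activation: 0% = DMSO basal and 100% = 10 µM staurosporine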
Procedure, shortened: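 Apoptosis readout in SK-N-SH neuroblastoma: Caspase-Glo 3/7 luminescence following 16 hr treatment in complete culture medium. Normalization used DMSO and 10 uM staurosporine controls.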

[18] = Cell Viability - H-4-II-E (AID 543); also: nearly all actives have a fitted effect of over 35% in size; also: potency is read from the fitted curve at half-maximal effect
Procedure, shortened: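 AC50 from Hill-modelled qHTS concentration-response curves. H-4-II-E rat hepatoma cells in complete medium, 40 hr exposure at 37 °C, viability by CellTiter-Glo ATP luminescence.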

[19] = biological target: Glucocorticoid receptor (Homo sapiens) (UniProt P04150); test: GR-GFP Redistribution (AID 450;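 active = compounds whose dose series gives a full or clear partial fitted curve of increased nuclear translocation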; also: potency is read from the fitted curve at half-maximal effect); conditions: U2OS GR-GFP nuclear translocation, laser cytometry, 2 h
Glucocorticoid receptor (Homo sapiens), sequence (P04150 whole entry, looked up): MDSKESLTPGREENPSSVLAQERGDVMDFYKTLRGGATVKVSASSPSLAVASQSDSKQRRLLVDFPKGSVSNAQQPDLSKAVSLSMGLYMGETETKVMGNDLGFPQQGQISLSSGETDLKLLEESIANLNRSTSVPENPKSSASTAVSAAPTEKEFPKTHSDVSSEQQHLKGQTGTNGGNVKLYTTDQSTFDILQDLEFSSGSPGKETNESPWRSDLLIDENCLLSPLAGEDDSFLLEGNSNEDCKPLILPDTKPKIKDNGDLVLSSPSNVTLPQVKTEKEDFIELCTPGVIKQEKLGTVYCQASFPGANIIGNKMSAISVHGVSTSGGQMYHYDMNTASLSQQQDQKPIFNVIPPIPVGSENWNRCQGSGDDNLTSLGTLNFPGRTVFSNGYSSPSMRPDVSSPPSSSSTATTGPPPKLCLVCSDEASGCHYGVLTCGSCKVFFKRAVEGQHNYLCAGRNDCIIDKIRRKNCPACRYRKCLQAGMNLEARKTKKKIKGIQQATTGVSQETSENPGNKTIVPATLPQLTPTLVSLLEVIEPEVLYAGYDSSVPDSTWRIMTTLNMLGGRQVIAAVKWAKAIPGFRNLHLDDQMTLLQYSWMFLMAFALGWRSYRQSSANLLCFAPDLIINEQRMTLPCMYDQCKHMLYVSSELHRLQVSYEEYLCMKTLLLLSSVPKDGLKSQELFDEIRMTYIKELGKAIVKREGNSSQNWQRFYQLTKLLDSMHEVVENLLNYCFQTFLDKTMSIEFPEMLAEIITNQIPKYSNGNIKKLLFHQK

3',5'-cyclic-AMP phosphodiesterase 4B (Homo sapiens), sequence (Q07343 whole entry, looked up): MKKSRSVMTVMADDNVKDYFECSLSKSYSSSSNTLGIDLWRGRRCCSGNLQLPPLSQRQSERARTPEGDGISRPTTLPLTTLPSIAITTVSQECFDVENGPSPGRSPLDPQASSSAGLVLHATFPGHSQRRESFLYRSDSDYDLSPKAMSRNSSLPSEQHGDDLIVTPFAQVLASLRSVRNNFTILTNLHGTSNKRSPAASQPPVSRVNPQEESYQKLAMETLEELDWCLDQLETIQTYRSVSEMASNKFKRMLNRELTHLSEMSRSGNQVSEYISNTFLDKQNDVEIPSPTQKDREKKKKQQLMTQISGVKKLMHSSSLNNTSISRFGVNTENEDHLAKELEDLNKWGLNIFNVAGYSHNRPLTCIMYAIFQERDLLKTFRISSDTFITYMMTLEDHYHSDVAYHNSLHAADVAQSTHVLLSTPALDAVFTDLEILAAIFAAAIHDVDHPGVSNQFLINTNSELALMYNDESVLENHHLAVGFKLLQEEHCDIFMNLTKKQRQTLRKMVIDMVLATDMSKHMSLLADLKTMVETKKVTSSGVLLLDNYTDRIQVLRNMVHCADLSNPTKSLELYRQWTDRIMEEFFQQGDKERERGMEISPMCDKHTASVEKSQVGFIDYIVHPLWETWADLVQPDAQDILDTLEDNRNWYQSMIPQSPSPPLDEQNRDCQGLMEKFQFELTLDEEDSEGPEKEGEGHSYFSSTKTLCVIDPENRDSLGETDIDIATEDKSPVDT

COc1cc(Cc2cnc(N)nc2N)cc(OC)c1OC
inactive: outcome [1] | Potency [2] | outcome [3] | activity change, negative = cytotoxicity [4] -10.3% | Potency [5] | Potency [6] | activity change, negative = cytotoxicity [7] -5.57% | Potency [8] | Potency [9] | outcome [10] | Potency [11] | outcome [12] | outcome [13] | outcome [14] | Potency [15] | outcome [16] | caspase-3 activation [17] 0.291%

Cc1scc2c1N(C(=O)CN1CCN(C)CC1)c1ccccc1NC2=O
inactive: outcome [1] | Potency [2] | Potency [9]

COC(=O)[C@H]1[C@H]2C[C@@H]3c4[nH]c5cc(OC)ccc5c4CCN3C[C@H]2C[C@@H](OC(=O)c2cc(OC)c(OC)c(OC)c2)[C@@H]1OC
active: Potency [5] 50.1 µM | Potency [18] 31.6 µM | Potency [6] 31.6 µM | activity change, negative = cytotoxicity [7] -101% | activity change, negative = cytotoxicity [8] -90.3% | Potency [15] 31.6 µM | caspase-3 activation [17] 87.8%
inactive: Potency [2] | activity change, negative = cytotoxicity [4] -19.4% | outcome [12] | outcome [13] | outcome [16]

CCN1CCc2nc(N)oc2CC1
inactive: outcome [1] | Potency [19] > 46 µM | Potency [9]

NC(=Nc1ccccc1)Nc1ccccc1
inactive: Potency [2] | outcome [3] | activity change, negative = cytotoxicity [4] -3.31% | Potency [5] | Potency [18] | Potency [6] | activity change, negative = cytotoxicity [7] -3.07% | Potency [8] | outcome [10] | Potency [11] | outcome [12] | outcome [13] | outcome [14] | Potency [15] | outcome [16] | caspase-3 activation [17] 0.122%

O=C1CC2(CCCC2)CC(=O)N1CCCCN1CCN(c2ncccn2)CC1
inactive: outcome [1] | Potency [2] | Potency [9]

CC1=C(C)C(=O)C(CCCCC#CCCCC#CCO)=C(C)C1=O
inactive: outcome [1] | Potency [19] > 46 µM and > 20.6 µM | Potency [9]

CCCCCCCC/C=C\CCCCCCCC(=O)NCc1ccc(O)c(OC)c1
inactive: Potency [9]

CCCCOCCOCCOCc1cc2c(cc1CCC)OCO2
inactive: outcome [3] | Potency [5] | Potency [18] | Potency [6] | activity change, negative = cytotoxicity [7] -1.35% | Potency [8] | outcome [10] | Potency [11] | outcome [12] | outcome [13] | outcome [14] | Potency [15] | outcome [16] | caspase-3 activation [17] 1.34%

CN(C)CCN(Cc1cccs1)c1ccccn1
inactive: outcome [1] | Potency [19] > 46 µM and > 20.6 µM | Potency [9]

COC(=O)[C@@H](N)Cc1ccc(O)c(O)c1
inactive: outcome [1] | Potency [2] | Potency [9]

CNCCCN1c2ccccc2CCc2ccccc21
inactive: outcome [1] | Potency [2] | Potency [9]

CCOC(=O)c1cnc2c(cnn2CC)c1NN=C(C)C
inactive: outcome [1]
active: Potency [9] 951 nM

COc1ccc([C@@H]2Sc3ccccc3N(CCN(C)C)C(=O)[C@@H]2OC(C)=O)cc1
inactive: Potency [19] > 46 µM and > 20.6 µM | Potency [9]

Cc1nc2ccccn2c(=O)c1CCN1CCC(C(=O)c2ccc(F)cc2)CC1
inactive: outcome [1] | Potency [19] > 46 µM and > 20.6 µM | Potency [9]

N[C@@H](COP(=O)(O)O)C(=O)O
inactive: Potency [19] > 46 µM | Potency [2]

CCc1cccc(N(C)C(N)=Nc2cccc3ccccc23)c1
inactive: Potency [19] > 46 µM | Potency [2] | Potency [9]

C[N+](C)(C)CCOC(N)=O
inactive: outcome [1] | Potency [2]

O=c1[nH]c(=O)n([C@H]2C[C@H](O)[C@@H](CO)O2)cc1Br
inactive: Potency [2] | outcome [3] | activity change, negative = cytotoxicity [4] -17.9% | Potency [5] | Potency [18] | Potency [6] | activity change, negative = cytotoxicity [7] -3.47% | Potency [8] | outcome [10] | Potency [11] | outcome [12] | outcome [13] | outcome [14] | Potency [15] | outcome [16] | caspase-3 activation [17] -0.482%

C[C@H](CS)C(=O)N1CCC[C@H]1C(=O)O
inactive: outcome [1] | Potency [2]

C[n+]1cc2c3c(ccc2c2ccc4cc5c(cc4c21)OCO5)OCO3
inactive: Potency [2] | Potency [9]
active: Potency [19] 6.57 µM

CC[N+](C)(C)c1cccc(O)c1
inactive: outcome [1] | Potency [2] | Potency [9]

CCN(CC)CC(=O)Nc1c(C)cccc1C
inactive: outcome [1] | Potency [2] | Potency [9]

CCn1cc(C(=O)O)c(=O)c2cc3c(cc21)OCO3
inactive: outcome [1] | Potency [2] | Potency [9]

Nc1ncn([C@@H]2O[C@H](CO)[C@@H](O)[C@H]2O)c(=O)n1
active: Potency [4] 5.01 µM | Potency [6] 6.31 µM | Potency [7] 15.8 µM | Potency [8] 31.6 µM | Potency [11] 2 µM | Potency [17] 31.6 µM
inactive: Potency [2] | Potency [5] | outcome [10] | outcome [12] | outcome [13] | outcome [14] | Potency [15] | outcome [16]

CCN(CC)CCNC(=O)c1ccc(NC(C)=O)cc1
inactive: outcome [1] | Potency [19] > 46 µM and > 20.6 µM | Potency [9]
